Source: the supplement of paper PMC7156485
Values joined by “and” are separate entries in the source; they are usually repeats but may differ in a detail not shown here. Equal entries are not always repeated. Unmarked numbers belong to inactive results.

Test system: HCC1569
Assay: H1.0 immunofluorescence intensity relative to DMSO (% of DMSO); higher = stronger H1.0 induction, active = 140 or more
Settings: concentration: 10 µM; 24 h
Method in brief: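 HCC1569 and TDF cells were seeded at 800 per well in 384-well plates in RPMI with 10% FBS and treated with compounds at 10 µM for 24 h at 37 °C, in triplicate. After fixation in 3.7% formaldehyde, cells were stained with a rabbit anti-H1.0 antibody, an AlexaFluor 647 secondary and DAPI, and six fields per well were imaged at ×10. H1.0 nuclear intensity or cell number is given as percent of the plate control, using the median of replicates, with HCC1569 values smoothed for positional effects.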
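Note: TDF is a line of transformed human dermal fibroblasts of mesenchymal origin.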

| Compound | H1.0 immunofluorescence intensity |
| --- | --- |
| C#C[C@]1(O)CC[C@H]2[C@@H]3CC[C@H]4Cc5nc6nc7ccccc7n6cc5C[C@]4(C)[C@H]3CC[C@@]21C | 145 (active) |
| COC(=O)c1cc2c(cn1)[nH]c1ccccc12 [Methyl beta-carboline-3-carboxylate] | 95.3 |
| COC1C(O)C(C)OC(OC2CCC3(C=O)C(CCC4C3CCC3(C)C(C5=CC(=O)OC5)CCC43O)C2)C1O (stereo not drawn) [Peruvoside] | 106 |
| CCN1CC2(C)CCC(OC)C34C5CC6CCC(O)(C5C(=O)O6)C(C(O)C23)C14 (stereo not drawn) [Heteratisine] | 88.3 |
| C[N+](C)(C)CC#CCOC(=O)Nc1cccc(Cl)c1.[Cl-] | 87.7 |
| COCC1OC(=O)c2coc3c2C1(C)C1=C(C3=O)C2CCC(=O)C2(C)CC1OC(C)=O (stereo not drawn) [Wortmannin] | 140 |
| CNCCc1c[nH]c2ccc(O)cc12.O=C(O)C(=O)O [N-omega-Methyl-5-hydroxytryptamine oxalate salt] | 96.1 |
| Br.CCCN(CCC)CCc1ccc(O)c(O)c1 [Dipropyldopamine hydrobromide] | 100 |
| Cl.Cl.c1ccc(CCCN2CCN(CCOC(c3ccccc3)c3ccccc3)CC2)cc1 | 102 |
| CN1CC(C(=O)NC2(C)OC3(O)C4CCCN4C(=O)C(Cc4ccccc4)N3C2=O)CC2c3cccc4[nH]cc(c34)CC21.CS(=O)(=O)O (stereo not drawn) [Dihydroergotamine methanesulfonate] | 95.5 |
| Cl.Clc1cc(I)cc(Cl)c1NC1=NCCN1 [p-Iodoclonidine hydrochloride] | 85.2 |
| CC(C)C1(NC(=O)C2CC3c4cccc5[nH]cc(c45)CC3N(C)C2)OC2(O)C3CCCN3C(=O)C(Cc3ccccc3)N2C1=O.CS(=O)(=O)O (stereo not drawn) [Dihydroergocristine mesylate] | 88.3 |
| CNC(=O)Oc1ccc2c(c1)C1(C)CCN(C)C1N2C (single isomer, unassigned; (-)) [(-)-Physostigmine] | 94.3 |
| NC(=O)CN1CC(O)CC1=O (stereo not drawn) [Oxiracetam] | 95.4 |
| CC(C)C1(NC(=O)C2C=C3c4cccc5[nH]cc(c45)CC3N(C)C2)OC2(O)C3CCCN3C(=O)C(Cc3ccccc3)N2C1=O (stereo not drawn) [Ergocristine] | 90.3 |
| CCC(C(N)=O)N1CCCC1=O (stereo not drawn) [Levetiracetam] | 101 |
| C=CCN1CCC23c4c5ccc(O)c4OC2C(=NN=C2CCC4(O)C6Cc7ccc(O)c8c7C4(CCN6CC=C)C2O8)CCC3(O)C1C5 (stereo not drawn) [Naloxonazine] | 117 |
| Br.C#CCOC(=O)C1=CCCN(C)C1 [Arecaidine propargyl ester hydrobromide] | 92.2 |
| CS(=O)(=O)O.Oc1ccc2c3c1OC1c4oc5ccccc5c4CC4(O)C(C2)N(CC2CC2)CCC314 (stereo not drawn) [Naltriben methanesulfonate] | 105 |
| COC1=CC2C3Cc4ccc(OC)c(O)c4C2(CCN3C)CC1=O (stereo not drawn) [Sinomenine] | 83.8 |
| CC1OC(=O)C2CC3CCCCC3C(C=CC3CCCC(C)N3C)C12 (single isomer, unassigned; (+)) [(+)-Himbacine] | 109 |
| O=C1NC(=O)c2c1c1c3ccccc3n3c1c1c2c2ccccc2n1C1CCC3O1 | 126 and 107 |
| Cl.NCCc1ccc(O)cc1 [4-Hydroxyphenethylamine hydrochloride] | 100 |
| CCCn1c(=O)c2[nH]c(C3CCCC3)nc2n(CCCOC(=O)c2ccc(S(=O)(=O)F)cc2)c1=O | 77.2 |
| C[N+]1(C)C2CCC1CC(OC(=O)c1c[nH]c3ccccc13)C2.[I-] (stereo not drawn) [3-Tropanylindole-3-carboxylate methiodide] | 114 |
| CCCCCN(C)CCC(O)(P(=O)([O-])O)P(=O)(O)O.[Na+] | 102 |
| CCOC(=O)c1ncn2c1C1CCCN1C(=O)c1cc(OC)ccc1-2 (stereo not drawn) | 102 |
| CCN1CC2(COC)CCC(O)C34C5CC6C(OC)CC(O)(C(CC23)C14)C5C6OC(C)=O (stereo not drawn) [Condelphine] | 102 |
